In PubChem BioAssay AID2508 (National Center for Advancing Translational Sciences (NCATS), 2010) one finds Potency data, which are given here for 40 compounds.

Results filed as inconclusive are left out. Activity calls are given as the source filed them. The call rests on the fitted dose curve; in most records, active means well fitted inhibition curve with a large enough effect; inconclusive means small, poorly fitted or top-dose-only effect, or effect the other way; inactive means no such curve, though single readings can be large or run the other way.

The nature of the assay: Confirmatory Assay for General miRNAs Modulators and/or Inhibitors/Activators of miR-21. The following applies: HeLa miR-21 FLuc reporter, luminescence, 48 h; series mostly up to 38.3 µM. From the text: MLSCN Grant: 1 R21 NS059478-01 Assay Provider: Qihong Huang, The Wistar Institute NCGC Assay Overview: MicroRNAs (miRNAs) are endogenously encoded small (~20-25 nucleotides), nonprotein-coding RNAs that are involved in post-transcriptional repression of target messenger RNAs (mRNAs) (Le and Hannon, 2004). Estimated to be involved in the regulation of 30% of all protein-coding mRNAs (Filipowicz et al., 2008), miRNAs play a significant role in many biological processes including cellular differentiation and tissue development (Ghildiyal and Zamore, 2009).
NCGC Assay Protocol Summary: Reagents: HeLa cells stably expressing firefly luciferase (FLuc) under the control of a CMV promoter (upstream) and a miR-21 binding sequence directly downstream of the gene. These cells endogenously express miR-21. Control compounds used were compound C3 (provided by collaborator), N6-phenyladenosine (MP Biomedicals, 0215379625), and DMSO. Assay Summary: 6uL of HeLa miR-21-FLuc cells in assay buffer (DMEM, Invitrogen #21063-029; 10% FBS, HyClone #SH30071.03) were dispensed at 2000cells/well (3.3 x 10^5 cells/mL) into Greiner solid-white TC-treated 1536-well plates using a Multidrop Combi (Thermo Fisher Scientific). Plates were incubated for one hour at 37 degree Celsius, 95% humidity, 5% CO2. These assay plates were then treated with 23nL of compound or DMSO using a Kalypsys pin tool, which allows for delivery of a 24-point titration of each compound to the assay plate, with a final compound concentration ranging from approximately 40uM to 5pM. Assay plates were then incubated for 48 hours. After incubation, plates were allowed to come to RT for one hour prior to delivery of 3uL of 3X luciferase detection reagent. After a 15 minute incubation to allow for cell lysis, luciferase activity was measured using a ViewLux CCD imager (PerkinElmer), with an average exposure time of 2-12 seconds. Keywords: NIH Roadmap, MLPCN, MLSMR, qHTS, miR-21, microRNA, firefly luciferase, FLuc.
Take `Cc1ccc(-c2nsc(SCC(=O)Nc3ccc4c(c3)OCO4)n2)cc1`: the Potency is 17.9 µM (active).
Next, `CN(C)c1ccc(CNc2nc(-c3ccco3)nn2S(C)(=O)=O)cc1`: 6.34 µM (active).
Next, `O=S(=O)(c1ccc(F)cc1)n1ccc(-c2cnc(-c3ccccc3)s2)n1`: 5.65 µM (active); `Cc1c(-c2nsc(NC(=O)c3cccs3)n2)nnn1-c1ccc(F)cc1`: 0.565 µM (active).
For `Cc1cccc(OCc2nnc(SCC(=O)Nc3ccc(N4CCOCC4)cc3)o2)c1` the value was “inactive”; for `O=C(CSc1nnc(-c2ccc(C(F)(F)F)cn2)o1)Nc1cccc(Cl)c1`, 2.25 µM (active); for `Cc1cc(C)c2c(N)c(C(=O)Nc3ccccc3F)sc2n1`, 1.42 µM (active).
Regarding `O=C(CSc1nnc(-c2ccc(O)cc2)o1)Nc1ccccc1Br`, the Potency is 1.79 µM (active).
Next, `Cc1ccccc1OCCn1cnc2c(N)ncnc21`: “inactive”; `Cc1ccc(SCC(=O)Nc2ccc3oc(-c4ccc(F)cc4)nc3c2)cc1`: 15.9 µM (active); `Clc1ccc(-n2ncc3c(NCc4ccccn4)ncnc32)cc1`: 4.49 µM (active).
For `Cc1c(-c2nc(-c3ccc(C(F)(F)F)cc3)no2)n(C)oc1=O` the value was 0.318 µM (active); for `COc1ccc(OCC(=O)Nc2cc(-c3nc4ccccc4s3)ccc2C)cc1`, 4 µM (active).
For `Cc1ccc(-c2nc(NCc3ccco3)n(S(C)(=O)=O)n2)cc1` the value was 7.98 µM (active).
In the case of `COc1ccc(OCC(=O)Nc2ccc(-c3nc4cc(Cl)ccc4o3)cc2)cc1`, the Potency is 0.503 µM (active).
As for `Cc1nnc(SCc2nc(N)nc(Nc3ccccc3)n2)s1`, the Potency was 22.5 µM (active).
Turning to `O=C(CSc1nnc(-c2ccncc2)o1)Nc1nncs1`, the Potency result was “inactive”.
For `CC(C)C(=O)Nc1nc2c(s1)CC(C(C)(C)C)CC2` (stereo not given) the value was 2.83 µM (active).
Next, `COc1ccc(-n2nnc(-c3nc(-c4cccs4)no3)c2N)cc1OC`: “inactive”.
Next, `COc1ccc(NCc2cccn2-c2nnc(N3CCC(C)CC3)s2)c(OC)c1`: 3.56 µM (active); `COc1cc(-c2nc3cnccn3c2Nc2ccc(C(C)C)cc2)ccc1O`: 2.83 µM (active).
`NC(=O)c1ccccc1NC(=O)c1ccc(-c2ccc(Br)cc2)o1`: the Potency is 2.83 µM (active).
For `COc1ccc(C(=O)Nc2nnc(C(C)C)s2)cc1OC` the value was 17.9 µM (active).
Take `COc1ccc(NC(=O)c2ncn(-c3ccccc3)n2)cc1Cl`: the Potency is 12.6 µM (active).
For `O=C(Nc1nnc(S(=O)(=O)N2CCCC2)s1)c1ccc(F)cc1` the value was “inactive”; for `COCC(=O)Nc1c(C(=O)Nc2ccc3c(c2)OCCO3)oc2ccccc12`, 0.449 µM (active); for `Cc1cccc(-c2nnc(SCC(=O)Nc3ccc(C)c(C)c3)o2)c1`, 3.18 µM (active).
`Cc1ccc(CNc2nc(-c3ccco3)nn2S(C)(=O)=O)cc1`: the Potency is 4 µM (active).
For `COc1ccc(CNc2nc(-c3ccco3)nn2C(=O)CC(C)C)cc1` the value was 11.3 µM (active); for `Nc1c(-c2nc(-c3cccs3)no2)nnn1-c1cccc(F)c1`, 0.318 µM (active).
For `Cc1ccc(NC(=O)Cn2nnc(-c3nc(-c4ccc(Cl)cc4)no3)c2N)cc1C` the value was “inactive”.
As to `Cn1c(=O)[nH]c2cc(-c3noc(-c4ccc(F)cc4)n3)ccc21`, the Potency is 10 µM (active).
For `Cc1c(-c2nnc(SCC(=O)Nc3ccccc3F)o2)nnn1-c1ccc(F)cc1` the value was 3.56 µM (active).
In the case of `COc1cccc(NC(=O)CSc2nnc(-c3cccs3)o2)c1`, the Potency is 6.34 µM (active).
Next, `CN(C(=O)CSc1nnc(-c2ccccc2F)o1)C1CCCCC1`: 14.2 µM (active); `c1ccc(C2=Nn3c(nnc3-c3cc(-c4ccccc4)n[nH]3)SC2)cc1`: “inactive”.
Next, `O=C(CSc1nnc(-c2ccc(Cl)cc2)o1)Nc1ccc(F)cc1`: 1.79 µM (active); `COc1ccc(-c2csc(NC(=O)COC(=O)c3ccc(Br)o3)n2)cc1`: 2.83 µM (active).
Next, `COc1ccccc1NC(=O)c1sc2nc3c(cc2c1N)CN(Cc1ccccc1)CC3`: “inactive”; `Cc1ccc(Nc2ncnc(N)n2)cc1C`: 11.3 µM (active).
